Structures can show the parent of a compound that is named as a salt.
The compounds below were run on Saccharomyces cerevisiae BY4741 SeMeCo community (assay: z-score of subpopulation abundance vs DMSO median, subpopulation auxotrophic for H; higher = larger share of this subpopulation than in DMSO controls). Conditions: 10 µM; 24 h; SM minimal medium; subpopulation (auxotrophy): H.
Experimental: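 Fluorescent four-plasmid SeMeCo (self-establishing metabolically cooperating S. cerevisiae BY4741 community; plasmids pH-mRuby2, pL-mWasabi, pU-eCFP, pM-TagRFP657) was grown 24 h in minimal SM medium with each Selleck FDA-approved drug at 10 µM in 384-well plates. Cells were fixed and imaged by high-content confocal microscopy. For each auxotrophic subpopulation (and the prototroph), a z-score gives the deviation from the DMSO vehicle-control population median.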

Row | Compound | z-score of subpopulation abundance
1 | N[C@@H]1C[C@H]1c1ccccc1 [Tranylcypromine (2-PCPA) HCl] | -0.67
2 | COc1ccc(C(CN(C)C)C2(O)CCCCC2)cc1 (centres undefined) [Venlafaxine] | -1.33
3 | Nc1ccncc1 [4-Aminopyridine] | -0.01
4 | CN1[C@@H]2C[C@@H](OC(=O)[C@H](CO)c3ccccc3)C[C@H]1[C@@H]1O[C@@H]12 [Scopolamine HBr trihydrate] | -0.46
5 | Cc1cc(O)ccc1Cl [Chlorocresol] | -0.85
6 | Oc1cc(Cl)ccc1Oc1ccc(Cl)cc1Cl [Triclosan] | -1.93
7 | CC(C)N(CCC(C(N)=O)(c1ccccc1)c1ccccn1)C(C)C (centres undefined) [Disopyramide] | 1.28
8 | O=[N+]([O-])C(Br)(CO)CO [Bronopol] | -0.52
9 | C=CCN1C[C@H](C(=O)N(CCCN(C)C)C(=O)NCC)C[C@@H]2c3cccc4[nH]cc(c34)C[C@H]21 [Cabergoline] | -0.38
10 | CCN(C)C(=O)Oc1cccc([C@H](C)N(C)C)c1 [Rivastigmine] | -0.34
11 | CN[C@@H]1[C@@H](O)[C@@H](O[C@@H]2[C@@H](O)[C@H](O[C@H]3O[C@H]([C@@H](C)O)[C@@H](O)[C@H](O)[C@H]3N)[C@@H](N)C[C@H]2N)OC[C@]1(C)O [Geneticin (G418 Sulfate)] | -0.21
12 | CC(=O)OCC1=C(C(=O)O)N2C(=O)C(N)C2SC1 (centres undefined) [7-Aminocephalosporanic acid] | 0.4
13 | Cc1cc(C(C#N)c2ccc(Cl)cc2)c(Cl)cc1NC(=O)c1cc(I)cc(I)c1O (centres undefined) [Closantel] | -0.23
14 | C[C@@H]1O[C@@H](O[C@H]2C[C@@H](O)[C@]3(CO)[C@H]4[C@H](O)C[C@]5(C)[C@@H](C6=CC(=O)OC6)CC[C@]5(O)[C@@H]4CC[C@]3(O)C2)[C@H](O)[C@H](O)[C@H]1O [Ouabain] | -1.13
15 | C=CN1CCCC1=O.II [Povidone iodine] | 1.96
16 | CCC1=C[C@H]2CN3CCc4c([nH]c5ccccc45)[C@](C(=O)OC)(C2)[C@H]13 [Catharanthine] | -0.99
17 | CCN(C)C(=O)Oc1cccc([C@H](C)N(C)C)c1 [Rivastigmine Tartrate] | -0.17

Row | Compound | z-score of subpopulation abundance
18 | Nc1nc(N)nc(NC2CC2)n1 [Cyromazine] | 0.14
19 | CN[C@@H]1[C@@H](O)[C@@H](O[C@@H]2[C@@H](O)[C@H](O[C@H]3O[C@H](CN)CC[C@H]3N)[C@@H](N)C[C@H]2N)OC[C@]1(C)O.CN[C@@H]1[C@@H](O)[C@@H](O[C@@H]2[C@@H](O)[C@H](O[C@H]3O[C@H]([C@@H](C)N)CC[C@H]3N)[C@@H](N)C[C@H]2N)OC[C@]1(C)O.CN[C@@H]1[C@@H](O)[C@@H](O[C@@H]2[C@@H](O)[C@H](O[C@H]3O[C@H]([C@@H](C)NC)CC[C@H]3N)[C@@H](N)C[C@H]2N)OC[C@]1(C)O [Gentamicin Sulfate] | -0.2
20 | COc1ccc2c(c1)[C@]13CCCC[C@@H]1[C@H](C2)N(C)CC3 [Dextromethorphan hydrobromide hydrate] | 0.44
21 | O=c1cccc2n1C[C@@H]1CNC[C@H]2C1 [Cytisine] | -0.04
22 | CCCN1C[C@H](CSC)C[C@@H]2c3cccc4[nH]cc(c34)C[C@H]21 [Pergolide Mesylate] | -0.28
23 | COc1cc2c(cc1OC)C1CC(=O)C(CC(C)C)CN1CC2 (centres undefined) [Tetrabenazine (Xenazine)] | 0.02
24 | CC[C@@H](C(N)=O)N1CCCC1=O [Levetiracetam] | -0.46
25 | CC(C)(O)C(Cl)(Cl)Cl [Chlorobutanol] | -0.15
26 | COc1ccc(C(CN(C)C)C2(O)CCCCC2)cc1 (centres undefined) [Venlafaxine HCl] | -0.98
27 | CC[C@@]1(O)C(=O)OCc2c1cc1n(c2=O)Cc2cc3ccccc3nc2-1 [Camptothecin] | -1.03
28 | C[N+]12CCC(CC1)C(OC(=O)C(O)(c1ccccc1)c1ccccc1)C2 (centres undefined) [Clidinium Bromide] | -0.48
29 | CN(C)[C@@H]1C(=O)C(C(N)=O)=C(O)[C@@]2(O)C(=O)C3=C(O)c4c(O)cccc4[C@@](C)(O)[C@H]3[C@H](O)[C@@H]12 [Oxytetracycline (Terramycin)] | 1.45
30 | C=C(C)[C@H]1Cc2c(ccc3c2O[C@@H]2COc4cc(OC)c(OC)cc4[C@@H]2C3=O)O1 [Rotenone (Barbasco)] | 0.51
31 | CN1c2ccccc2C(NCCCCCCC(=O)O)c2ccc(Cl)cc2S1(=O)=O (centres undefined) [Tianeptine sodium] | -0.28
32 | COc1ccc(C=O)cc1 [p-Anisaldehyde] | -0.35
33 | O=C(O[C@H]1C[N+]2(CCCOc3ccccc3)CCC1CC2)C(O)(c1cccs1)c1cccs1 [Aclidinium Bromide] | -0.92
34 | CCN(CC)CCOC(=O)C(O)(c1ccccc1)c1ccccc1 [Benactyzine hydrochloride] | -0.16

Source: the supplement of paper PMC8975748
